Laboratory results from PubChem BioAssay AID1645855 (Buhrlage Lab, Dana-Farber Cancer Institute and Novartis …, 2021).
In all, about 47,000 compounds went through this assay and about 3,100 (6.6%) were called active. No stated cut-off is given here; in the data, active means inhibition above about 30%; inactive means the rest. Only a selection was taken, and actives are over-represented in it overall.

target: Ubiquitin carboxyl-terminal hydrolase 17-like protein 5 (Homo sapiens) (UniProt A8MUK1); test: inhibitors of human USP17 deubiquitinase (AID 1645855); settings: purified USP17, Ub-rhodamine cleavage fluorescence, 3 h; at 50 µM; active compounds read high
Sequence (A8MUK1 whole entry, looked up): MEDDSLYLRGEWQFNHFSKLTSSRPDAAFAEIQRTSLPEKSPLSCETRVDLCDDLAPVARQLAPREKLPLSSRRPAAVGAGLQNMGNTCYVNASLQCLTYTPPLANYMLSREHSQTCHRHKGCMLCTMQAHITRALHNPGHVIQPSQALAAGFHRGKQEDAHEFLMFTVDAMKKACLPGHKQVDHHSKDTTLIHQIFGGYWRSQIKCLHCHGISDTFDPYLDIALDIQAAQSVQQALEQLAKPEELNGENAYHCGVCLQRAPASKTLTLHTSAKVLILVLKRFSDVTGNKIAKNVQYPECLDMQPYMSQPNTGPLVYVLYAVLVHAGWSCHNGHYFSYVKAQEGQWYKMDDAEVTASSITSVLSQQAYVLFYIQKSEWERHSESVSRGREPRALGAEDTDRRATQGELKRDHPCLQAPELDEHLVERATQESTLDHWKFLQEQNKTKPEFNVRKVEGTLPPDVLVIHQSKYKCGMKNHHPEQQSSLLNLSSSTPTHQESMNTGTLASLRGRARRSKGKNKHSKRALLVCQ

inhibition, active:
Cc1ccc(-c2noc(-c3cccc(OCC(=O)N(C)C)c3)n2)cc1 50.7%
CSc1cccc(NC(=O)CC(=O)Nc2ccc3nc4n(c(=O)c3c2)CCCCC4)c1 34.4%
c1coc(CNc2nc(Nc3cccc4ccccc34)nc3ccccc23)c1 83.4%
Cc1ccccc1NC(=O)Cc1csc2nc(-c3ccc(F)cc3)cn12 86%
CC(=O)Nc1ccc(-n2cnc(C(=O)NCc3ccc(C)cc3)c2)nc1 64.2%
CCOc1ccccc1NC(=O)Nc1cc(-c2nc3ccccc3o2)ccc1OC 57.1%
O=c1[nH]c(-c2ccccn2)nc2c1CCN(Cc1cnn(-c3ccc(F)cc3)c1)C2 43.5%
COc1ccc(CNC(=O)c2cccc3cccnc23)cc1 40.3%
O=C(NCc1ccccc1)c1c(O)c2cnn(Cc3ccccc3)c2[nH]c1=O 33.7%
Cc1cccc(-c2nc(Nc3ccc(O)cc3)c3ccccc3n2)c1 69.2%
C=C(NC(=O)C(=C)NC(=O)c1csc(C2=N[C@@H]3c4csc(n4)[C@H]4NC(=O)c5csc(n5)[C@H]([C@](C)(O)[C@@H](C)O)NC(=O)C5CSC(=N5)/C(=C/C)NC(=O)C([C@@H](C)O)NC(=O)c5csc(n5)[C@]3(CC2)NC(=O)[C@H](C)NC(=O)C(=C)NC(=O)[C@H](C)NC(=O)C([C@@H](C)CC)NC2C=Cc3c(C(C)O)cc(nc3[C@H]2O)C(=O)OC4C)n1)C(N)=O (stereo partly drawn) 53.2%
CN1CCc2c(sc3nc(SCCc4ccccc4)n(-c4ccccc4)c(=O)c23)C1 41.9%

inhibition, inactive:
CC1(C(=O)NCc2cccc(Cl)c2)Oc2cccnc2NC1=O (stereo not drawn) -7.83%
Cc1noc(C2(NC(=O)Cc3ccccc3C)CCCCC2)n1 -5.54%
COc1ccc(OCC(=O)Nc2noc(-c3ccccc3)n2)cc1 23.8%
O=C(Nc1cccnc1Cl)c1noc2c1COc1ccccc1-2 15%
Cc1cc2oc(C(=O)Nc3ccc4c(c3)NC(=O)CO4)c(C)c2cc1Cl 11.8%
COCCN1C[C@H]2COc3cc(OC)ccc3[C@H]2N(C(=O)c2ccc(F)cc2)CCC1=O 0.764%
O=C(c1ccc(OC2CCN(C(=O)C3CCC3)CC2)nc1)N1CCOCC1 -14.4%
Cc1ccc(-c2cc(=O)[nH]c(NCc3ccccc3)n2)cc1 -6.42%
O=c1ccc(-c2nc(-c3cnccn3)no2)cn1Cc1ccccc1C(F)(F)F 7.06%
CC(=O)NC(Cc1ccccc1C)C(=O)NC1CCN(C(=O)Nc2cccc(C)c2)CC1 (stereo not drawn) 1.56%
Cc1noc(C)c1CC(=O)Nc1cccc(-c2nc3ccccc3[nH]2)c1 0.008%
CCC(CC)C(=O)N1CCC(c2nc3c(nnn3Cc3ccccc3)c(=O)[nH]2)CC1 14.7%
COc1ccc(CC(=O)Nc2ccc3c(c2)CCC3)cc1S(=O)(=O)N1CCOCC1 -13.3%
O=C(CN1CCC(c2nc(-c3ccccc3)no2)CC1)Nc1ccccc1 -26.4%
CC1CCN(S(=O)(=O)N2CCCC(C(=O)Nc3ccccc3Cl)C2)CC1 (stereo not drawn) 1.17%
O=C(c1cnn(-c2ccc(Cl)cc2)n1)c1cccs1 29.5%
COC(=O)c1cccc(N(C(=O)c2cnccn2)C(C(=O)NC2CCCCC2)c2ccc(OC)c(OC)c2)c1 (stereo not drawn) -9.26%
O=C(CCc1nnc2ccc(N3CCCCC3)nn12)Nc1ccc(S(=O)(=O)N2CCCCCC2)cc1 16.3%
O=C(c1cc(Cl)ccc1F)N1CCC(c2nc(C3CC3)n[nH]2)CC1 -2.96%
COc1ccc(-c2cnc(SCCNC(=O)c3cccc(F)c3)[nH]2)cc1 -3.6%
O=C(O)C1CCCN1C(=O)C1CCN(S(=O)(=O)c2ccccc2)CC1 (stereo not drawn) 0.0755%
CC1CCN(C(=O)CSc2ccc3nnc(-c4cccc(F)c4)n3n2)CC1 -2.06%
CCc1nc2ccc(C(=O)Nc3nc(-c4ccc5c(c4)CCN5C(=O)c4ccccc4C)c(C)s3)cc2nc1CC -14.3%
O=C(CNC(c1ccccc1)c1ccccc1)Nc1ccc(F)cc1 3.76%
COc1ccc(CNC(=O)CCc2c(C)nn(-c3cc(N(C)C)ncn3)c2C)cc1 -0.38%
Cn1ccnc1CN1C(=O)CO[C@H]2CN(Cc3ccc4c(c3)OCO4)C[C@H]21 4.69%
CCc1nc(=O)c2ccccc2n1C1=CCN(Cc2cn(C)nc2C)CC1 4.86%
CNC(=O)[C@@]12CCC3(CCN(C(=O)c4cc(C)on4)CC3)[C@@H]1CN(C)C2 3.02%
Cc1ccc(S(=O)(=O)CC(=O)Nc2sc(C)c(C)c2C(N)=O)cc1 -27.2%
COc1ccc(-c2cc(C(=O)Nc3cccc(C)c3C)c3ccccc3n2)cc1OC -1.61%
Cc1ccc(S(=O)(=O)N2Cc3ccccc3CN3C(=O)NC(=O)C3C2)cc1 (stereo not drawn) 4.38%
Cc1cc(N)nc2c1c(C)nn2-c1ncc(C(F)(F)F)cc1Cl -15.8%
Cc1cc(NC2CCCCC2)n2ncc(-c3ccc(Cl)cc3)c2n1 -4.39%
CCC1(C)Cc2c(sc3nc(SCC(=O)NCCc4ccccc4)nc(N)c23)CO1 (stereo not drawn) -6.11%
Cc1nc(-c2ccc(C(=O)NCc3ccc4c(c3)OCO4)cc2)cs1 29.5%
Cn1c(=O)c2c(ncn2CC(=O)OCc2cccc([N+](=O)[O-])c2)n(C)c1=O -12.3%
Cc1cc(-c2nnc(SCC(=O)Nc3ccc(Br)c(C)c3)n2N)n[nH]1 23.4%
CCN1C[C@@]23CN(C(=O)c4ccc(OC)cc4)C[C@@H](C[C@@H]2S1(=O)=O)O3 0.859%
CCOc1ccc2[nH]c3c(=O)n(Cc4cccnc4)cnc3c2c1 25.4%
CN1CCn2c(-c3cccnc3)cnc2C12CCN(Cc1cccnc1)CC2 -23.9%
CC/C=C\[C@@H]1O[C@H]1C1=C(C)C(=O)C2(O1)C(=O)NC(OC)(C(=O)c1ccccc1)C2O (stereo partly drawn) -4.56%
Cc1c(Cl)cccc1NC(=O)C(=O)c1cn(CC(=O)N2CCOCC2)c2ccccc12 -0.359%
COc1ccc(Cl)cc1NC(C)c1nc2sc(C)c(C)c2c(=O)[nH]1 (stereo not drawn) -21.9%
O=C(Cc1csc(NC(=O)c2ccc(=O)[nH]c2)n1)NCc1ccco1 -18.1%
O=C(CCCn1c(=O)c2ccccc2n(Cc2ccccc2F)c1=O)NC1CCCC1 21.6%
O=C(Nc1ccc2oc(-c3ccccc3)nc2c1)c1cccc(-n2cnnc2)n1 -0.426%
